Test results: PubChem BioAssay (Tox21)
Records with an inconclusive call do not appear. A number with no mark means an inactive call. Calls follow the shape of the dose curve; as a rule, active = well fitted activation curve with a large enough effect in the signal ratio in the repeat runs (not every such curve was filed as active); inconclusive = weak or mixed curves, or effect the other way; inactive = no such curve, though single readings can be large or run the other way; the % refers to the signal ratio.

Target: Peroxisome proliferator-activated receptor gamma (Homo sapiens) (UniProt P37231)
Assay: qHTS assay to identify small molecule agonists of the peroxisome proliferator-activated receptor gamma (PPARg) signaling pathway (AID 743094)
Details: HEK293H PPARg-UAS-bla, beta-lactamase FRET ratio, 17 h; series mostly up to 57 µM; activation: at the top concentration
Source text: U.S. Tox21 Program National Center for Advancing Translational Sciences [NCATS] NIH Chemical Genomics Center [NCGC] U.S. Environmental Protection Agency [EPA] National Institutes of Environmental Health Sciences [NIEHS] National Toxicology Program [NTP] U.S. Food and Drug Administration [FDA] Tox21 Assay Overview: The peroxisome proliferator-activated receptors (PPARs) are lipid-activated transcription factors of the nuclear receptor superfamily with three distinct subtypes namely PPAR alpha, PPAR delta (also called PPAR beta) and PPAR gamma (PPARg). All these subtypes heterodimerize with Retinoid X receptor (RXR) and these heterodimers regulate transcription of various genes. PPAR-gamma receptor (glitazone receptor) is involved in the regulation of glucose and lipid metabolism. To identify the compounds that activate PPAR-gamma signaling, GeneBLAzer PPAR gamma UAS-bla HEK293H cell line (Invitrogen, Carlsbad, CA, USA) containing a beta-lactamase reporter gene under control of the control of an upstream activator sequence (UAS) stably integrated into HEK293H cells was used to screen Tox21 compound library.
Tox21 Assay Protocol Summary: PPARg-bla cells were dispensed at 3000 cells/6uL/well in 1536-well black wall/clear bottom plates using a Multidrop Combi (Thermo Fisher Scientific, Waltham, MA) dispenser. After the assay plates were incubated at 37C and 5% CO2 for 5 h, 23 nL of compounds dissolved in DMSO, positive controls or DMSO only was transferred to the assay plate by a Pintool station (Kalypsys, San Diego, CA). The assay plates were incubated at 37C for 17 h. After 1 uL of LiveBLAzerTM B/G FRET substrate was added using a Bioraptr Flying Reagent Dispenser (FRD) workstation (Beckman Coulter, Indianapolis, IN, USA), the plates were incubated at room temperature for 1 h, and fluorescence intensity was measured by an Envision plate reader (PerkinElmer, Shelton, CT).
% is scaled to controls: 0 for no effect and ±100 for the full control effect.

Sequence of Peroxisome proliferator-activated receptor gamma (Homo sapiens) (P37231 whole entry, looked up): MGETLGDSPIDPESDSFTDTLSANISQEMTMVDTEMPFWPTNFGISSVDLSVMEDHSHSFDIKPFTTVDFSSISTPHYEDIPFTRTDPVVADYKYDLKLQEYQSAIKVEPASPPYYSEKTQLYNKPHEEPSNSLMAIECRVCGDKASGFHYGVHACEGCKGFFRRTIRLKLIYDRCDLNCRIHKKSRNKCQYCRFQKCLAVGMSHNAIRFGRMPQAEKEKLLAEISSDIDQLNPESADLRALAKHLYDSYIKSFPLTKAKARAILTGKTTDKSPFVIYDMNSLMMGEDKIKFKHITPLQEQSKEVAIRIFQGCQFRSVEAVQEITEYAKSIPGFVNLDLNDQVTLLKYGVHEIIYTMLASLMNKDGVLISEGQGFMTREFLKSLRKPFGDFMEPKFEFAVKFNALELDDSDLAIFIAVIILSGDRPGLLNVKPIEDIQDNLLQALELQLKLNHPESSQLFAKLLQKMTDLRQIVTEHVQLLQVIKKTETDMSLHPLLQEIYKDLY

SMILES | activation
COCCOC(=O)CC#N | 0.683%
N#CCc1ccccc1[N+](=O)[O-] | -0.153%
COc1cc(O)cc(O)c1 | -0.665%
CC(C)(C)CC(C)(C)N | -4.32%
Nc1nc2c(ncn2CCC(CO)CO)c(=O)[nH]1 | 4.55%
OCc1ccccn1 | -2.14%
C=CC(=O)N1CCOCC1 | 7.91%
Cc1nc(-c2ccc(OCC(C)C)c(C#N)c2)sc1C(=O)O | -2.9%
COc1cc(CCC(C)=O)ccc1O | 3.87%
c1cc(CN2CCCCC2)cc(OCCCNc2nc3ccccc3s2)c1 | -9.73%
CCN1CCCC1CNC(=O)c1cc(S(N)(=O)=O)ccc1OC (stereo not given) | 6.65%
CCCc1ccccc1O | 2.85%
CC(=O)N[C@@H](CCC(N)=O)C(=O)O | -0.0623%
CC(C)COC(=O)c1ccccc1O | 2.08%
NS(=O)(=O)c1cc2c(cc1Cl)NC(CSCc1ccccc1)=NS2(=O)=O | 1.77% [at 26.2 µM]
NC(=S)Nc1cccc2ccccc12 | -10.4% [at 7.08 µM]
NC(=O)CCCCC1CCSS1 (stereo not given) | 1.82%
COc1cccc(Br)c1 | -7.12%
CCCCN(CCO)CCO | 0.392%
CCCC=O | -7.12%

SMILES | activation
CCOC(=O)[C@H](CCc1ccccc1)N[C@@H](C)C(=O)N1CCC[C@H]1C(=O)O | -3.86%
CC(C)(C)C(=O)/C=C/c1ccc(Cl)cc1 | 8.96%
C1C2OC2C2C1C1CC2C2OC12 (stereo not given) | -3.97% [at 78.9 µM]
O=Cc1ccccc1[N+](=O)[O-] | 0.0037%
NCC[C@H](O)C(=O)N[C@@H]1C[C@H](N)[C@@H](O[C@H]2O[C@H](CN)[C@@H](O)[C@H](O)[C@H]2O)[C@H](O)[C@H]1O[C@H]1O[C@H](CO)[C@@H](O)[C@H](N)[C@H]1O | 0.67%
CC(C)COC(=O)C(C)C | 4.45%
CC(C)(C)OC(=O)N1C[C@@H](F)C[C@H]1C(=O)O | -6.03% [at 78.9 µM]
CCCCc1ccc2cccc(S(=O)(=O)O)c2c1 | 4.66%
COc1ccc(NC(C)=O)cc1 | -3.89% [at 78.9 µM]
C=C(C)C1CC=C(C)C(O)C1 (stereo not given) | -1.43% [at 78.9 µM]
C=C(C)C(=O)NCCC[N+](C)(C)C | 0.469%
CC(=O)c1ccc(C)cc1 | -3.1%
CNc1ncnc2nc[nH]c12 | 1.41% [at 78.9 µM]
O=C(O)c1ccc[n+]([O-])c1 | 2.65%
CCCOc1ccccc1-c1nc2n[nH]nc2c(=O)[nH]1 | 1.43%
COC(=O)CCCCCCCCC(=O)OC | -2.34% [at 78.9 µM]
CC(C)c1ccc2oc3nc(N)c(C(=O)O)cc3c(=O)c2c1 | 0.125%
CCN1CCN(c2cc3c(cc2F)c(=O)c(C(=O)O)cn3C2CC2)CC1 | 3.01%
COC[C@H](c1ccc(C(F)(F)F)cc1)N1CCN(C2(C)CCN(C(=O)c3c(C)ncnc3C)CC2)C[C@H]1C | -7.11%
CCCCCCCCCCCCCCCCCCOCC(O)CO (stereo not given) | 2.14%
